From PubChem BioAssay come the findings set out here.

The subject of experiment [1] is Wnt5a (protein binding on small-molecule microarray). Put plainly: Wnt5a binders on small-molecule microarray, primary screen, biophysical, 635/667 nm fluorescence (AID 1142).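 Further: fluorescence read at 667 nm with signal to noise per printed feature.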 The settings on record: 635 nm fluorescence, higher = more signal.
A short description of experiment [2]: cell viability in Huh7 cells, primary screen, cytotoxicity control for HCV replication inhibitor project, CellTiter-Glo luminescence, basal, 48 h (AID 1143).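 Further: Huh7 hepatoma cells carrying a hepatitis C replication reporter with no stimulus; test concentration not given here.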 The settings on record: Huh7 HCV replicon, higher = more signal, called active from +8 up or from −8 down. On the technique in general: Cellular ATP, detected with luciferase, serves as a proxy for viable cell number.

Experiment [3] can be described thus: P. aeruginosa biofilm formation inhibitors, primary screen, PAO1 strain, BacTiter-Glo luminescence, LB-PBS (AID 1144). The settings on record: 12 h, higher = more signal.
Experiment [4] is described as follows: CREB reporter modulators without forskolin, primary screen, cell-based, PC12, CRE-LacZ reporter, unstimulated (AID 1145). The settings on record: no forskolin, luminescence, 4.5 h, higher = more signal, called active from +8 up or from −8 down.
Experiment [5] can be described thus: CREB reporter modulators under forskolin, primary screen, cell-based, PC12, CRE-LacZ reporter, forskolin-stimulated (AID 1146).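 Further: PC12 cells with 6xCRE LacZ reporter stimulated by forskolin 10 µM; beta-galactosidase reporter signal reflecting CREB driven transcription.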 Conditions: luminescence, 4.5 h, higher = more signal, called active from +8 up or from −8 down.
Experiment [6] has as its target Streptavidin (Streptomyces avidinii) (UniProt P22629). Put plainly: streptavidin binders on small-molecule microarray, primary screen, artefact control for SMM compound annotation, biophysical, 635/667 nm fluorescence (AID 1147).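 Further: signal reflects streptavidin binding to arrayed compounds as a control protein.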 The settings on record: streptavidin binding, higher = more signal.
Experiment [7] can be described thus: small-molecule binders of probe aInhba, primary screen, biochemical, small-molecule microarray, 635/667 nm fluorescence (AID 1148).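 Further: score merges 667nm spot fluorescence with signal-to-noise for antibody binding to printed compounds.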 Conditions: higher = more signal.
For experiment [8], the target named is Torsin-1A (Homo sapiens) (UniProt O14656). Put plainly: torsin A binders from cell lysate, primary screen, small-molecule microarray, wild-type, 635/667 nm (AID 1149). The settings on record: COS7 hTOR1A-WT lysate, 635 nm fluorescence, higher = more signal.
Torsin-1A (Homo sapiens), sequence (O14656 whole entry, looked up): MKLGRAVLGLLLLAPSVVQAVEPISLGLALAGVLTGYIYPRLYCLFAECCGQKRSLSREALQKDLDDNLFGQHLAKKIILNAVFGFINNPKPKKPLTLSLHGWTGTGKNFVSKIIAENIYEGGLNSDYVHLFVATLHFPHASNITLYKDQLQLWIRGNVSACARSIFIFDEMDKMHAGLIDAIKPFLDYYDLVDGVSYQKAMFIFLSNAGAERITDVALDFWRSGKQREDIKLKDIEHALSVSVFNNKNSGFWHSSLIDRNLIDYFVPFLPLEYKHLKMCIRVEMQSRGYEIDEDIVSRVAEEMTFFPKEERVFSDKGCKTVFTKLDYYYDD
The target is the same in experiment [9]. Put plainly: small-molecule binders of mutant TOR1A in lysate, primary screen, cell lysate, small-molecule microarray, COS7 lysate, 635/667 nm fluorescence (AID 1150).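 Further: score pools 667 nm emission and signal to noise measuring lysate protein binding.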 Conditions: COS7 hTOR1A mutant lysate, 635 nm fluorescence, higher = more signal.
Experiment [10] has as its system Sonic hedgehog protein (Shh). Put plainly: small-molecule binders of Shh protein, primary screen, biochemical, small-molecule microarray, 635/667 nm fluorescence (AID 1151).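 Further: Shh protein binding to compounds spotted on small-molecule microarray slides; score combines spot fluorescence intensity with signal-to-noise across triplicate slides.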 Conditions: small-molecule microarray binding, 635 nm fluorescence; higher = more signal.
The nature of experiment [11]: E. coli DRC41 culture turbidity changes, primary screen, E. coli filamentation inducer project, strain DRC41, OD650, 48 h (AID 1152).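 Further: E. coli MC1000 strain DRC41 lacking acrAB efflux pump and sulA.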 The settings on record: E. coli DRC41 (acrAB sulA), higher = more signal, called active from +8 up or from −8 down.
Experiment [12] can be described thus: small-molecule binders of probe aLefty1, primary screen, biochemical, small-molecule microarray, 635/667 nm fluorescence (AID 1153).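 Further: score merges spot fluorescence with signal-to-noise ratio from the scanned slide images.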 Conditions: higher = more signal.
Experiment [13] can be described thus: PSAC antagonists in infected red cells, primary screen, cell-based, P. falciparum Indochina, OD700, 1 h (AID 1154). The settings on record: P. falciparum Indochina infected RBC osmotic lysis, higher = more signal, called active from +8 up or from −8 down.
The nature of experiment [14]: PSAC antagonists in infected red cells, primary screen, cell-based, P. falciparum Indochina, OD700, 2 h (AID 1155).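 Further: lysis reports solute entry through the parasite surface anion channel PSAC; channel blockers reduce lysis of infected cells.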 Conditions: P. falciparum Indochina infected erythrocytes, osmotic lysis OD700; higher = more signal, called active from +8 up or from −8 down.
A short description of experiment [15]: osmotic lysis modulators in infected erythrocytes, primary screen, PSAC antagonist project, cell-based, P. falciparum Indochina, OD700, 3 h (AID 1156). The settings on record: higher = more signal, called active from +8 up or from −8 down.
Experiment [16] can be described thus: PSAC antagonists in infected red cells, primary screen, cell-based, P. falciparum Indochina, OD700, 18 h (AID 1157). Conditions: P. falciparum Indochina infected erythrocytes, osmotic lysis OD700, 18 h; higher = more signal, called active from +8 up or from −8 down.
The nature of experiment [17]: modulators of S6 phosphorylation in cells, primary screen, cell-based, A549, cytoblot, luminescence, serum-stimulated (AID 1158).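 Further: serum-stimulated A549 lung adenocarcinoma cells; signal is phosphorylated S6 detected by cytoblot immunostaining with HRP secondary.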 Conditions: A549 phospho-S6 cytoblot, 5 h, higher = more signal.
In experiment [18] the target is NADPH oxidase 2 (Homo sapiens) (UniProt P04839). The experiment in a line: NOX2-dependent H2O2 signal modulators, primary screen, NOX inhibitor project, cell-based, HEK293-NOX2, PMA-stimulated, Amplex Red fluorescence (AID 1159). Further: test concentration not given here. Conditions: 45 min, higher = more signal, called active from +8 up or from −8 down.
NADPH oxidase 2 (Homo sapiens), sequence (P04839 whole entry, looked up): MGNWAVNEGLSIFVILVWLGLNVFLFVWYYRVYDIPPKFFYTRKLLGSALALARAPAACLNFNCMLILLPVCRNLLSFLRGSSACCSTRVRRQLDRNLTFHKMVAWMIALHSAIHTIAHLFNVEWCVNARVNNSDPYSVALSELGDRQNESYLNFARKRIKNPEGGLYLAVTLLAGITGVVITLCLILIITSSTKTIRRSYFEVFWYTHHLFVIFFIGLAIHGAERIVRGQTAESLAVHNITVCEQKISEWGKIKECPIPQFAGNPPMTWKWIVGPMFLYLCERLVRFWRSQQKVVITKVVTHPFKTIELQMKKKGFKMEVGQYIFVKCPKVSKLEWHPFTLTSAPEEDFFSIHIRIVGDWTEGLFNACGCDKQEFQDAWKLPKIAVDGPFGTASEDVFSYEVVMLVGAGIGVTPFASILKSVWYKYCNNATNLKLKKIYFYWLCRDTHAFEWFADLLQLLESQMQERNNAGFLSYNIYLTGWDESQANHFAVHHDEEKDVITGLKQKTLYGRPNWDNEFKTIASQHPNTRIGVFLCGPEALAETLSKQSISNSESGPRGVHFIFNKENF
Experiment [19] addresses NADPH oxidase 4 (Homo sapiens) (UniProt Q9NPH5). Put plainly: NOX4-dependent H2O2 signal modulators, primary screen, NOX inhibitor project, cell-based, HEK293-NOX4, tetracycline-induced, Amplex Red fluorescence (AID 1160). Conditions: 45 min, higher = more signal, called active from +8 up or from −8 down.
In experiment [20] the target is NADPH oxidase 5 (Homo sapiens) (UniProt Q96PH1). Put plainly: NOX5-dependent H2O2 signal modulators, primary screen, NOX inhibitor project, cell-based, HEK293-NOX5, Amplex Red fluorescence (AID 1161). The settings on record: HEK293-NOX5, ionomycin, 45 min, higher = more signal.
NADPH oxidase 5 (Homo sapiens), sequence (Q96PH1 whole entry, looked up): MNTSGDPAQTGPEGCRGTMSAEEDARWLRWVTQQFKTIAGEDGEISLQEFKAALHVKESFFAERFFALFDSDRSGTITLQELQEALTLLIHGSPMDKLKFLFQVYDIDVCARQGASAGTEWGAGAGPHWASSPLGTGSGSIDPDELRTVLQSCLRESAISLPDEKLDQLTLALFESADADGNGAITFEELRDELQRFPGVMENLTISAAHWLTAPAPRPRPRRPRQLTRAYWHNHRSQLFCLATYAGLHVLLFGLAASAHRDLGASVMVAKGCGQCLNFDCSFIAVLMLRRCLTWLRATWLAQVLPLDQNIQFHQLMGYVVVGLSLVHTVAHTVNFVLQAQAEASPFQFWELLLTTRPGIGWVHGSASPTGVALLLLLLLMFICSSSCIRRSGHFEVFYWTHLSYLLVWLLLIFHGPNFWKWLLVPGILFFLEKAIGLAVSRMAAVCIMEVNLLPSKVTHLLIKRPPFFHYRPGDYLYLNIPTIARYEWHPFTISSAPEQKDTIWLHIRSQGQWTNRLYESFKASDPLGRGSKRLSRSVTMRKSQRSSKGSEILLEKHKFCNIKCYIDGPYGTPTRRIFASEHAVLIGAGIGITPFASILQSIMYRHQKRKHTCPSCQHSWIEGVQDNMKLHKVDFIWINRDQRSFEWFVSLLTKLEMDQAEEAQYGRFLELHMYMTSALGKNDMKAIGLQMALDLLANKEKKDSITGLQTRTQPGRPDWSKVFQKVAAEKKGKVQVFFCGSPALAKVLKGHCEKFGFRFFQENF

SMILES strings stand for the structures. Activity calls are given as the source filed them. Unless noted, how the calls were made is not given here.

Streptavidin (Streptomyces avidinii), sequence (P22629 whole entry, looked up): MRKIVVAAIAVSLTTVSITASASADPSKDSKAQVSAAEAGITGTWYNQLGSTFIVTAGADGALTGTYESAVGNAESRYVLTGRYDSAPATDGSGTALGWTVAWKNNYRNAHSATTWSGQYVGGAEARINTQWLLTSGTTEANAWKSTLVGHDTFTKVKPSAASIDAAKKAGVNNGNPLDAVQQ
NADPH oxidase 4 (Homo sapiens), sequence (Q9NPH5 whole entry, looked up): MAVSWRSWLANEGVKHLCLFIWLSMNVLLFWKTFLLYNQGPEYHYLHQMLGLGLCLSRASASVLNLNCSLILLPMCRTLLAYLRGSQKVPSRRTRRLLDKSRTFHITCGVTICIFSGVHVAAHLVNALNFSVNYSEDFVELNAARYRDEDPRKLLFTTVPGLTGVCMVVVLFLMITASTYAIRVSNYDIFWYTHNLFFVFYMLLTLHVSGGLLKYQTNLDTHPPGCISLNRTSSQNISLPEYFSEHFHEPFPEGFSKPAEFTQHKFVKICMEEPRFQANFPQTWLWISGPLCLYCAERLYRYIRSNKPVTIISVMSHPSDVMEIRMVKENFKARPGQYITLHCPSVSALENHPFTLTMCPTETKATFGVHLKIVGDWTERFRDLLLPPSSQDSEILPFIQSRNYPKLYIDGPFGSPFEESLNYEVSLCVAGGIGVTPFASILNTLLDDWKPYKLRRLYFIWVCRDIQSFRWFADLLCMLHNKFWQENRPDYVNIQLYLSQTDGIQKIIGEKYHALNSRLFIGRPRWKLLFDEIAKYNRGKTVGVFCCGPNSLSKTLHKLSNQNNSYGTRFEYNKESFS

For `COC(=O)[C@@]1(Cc2ccc(OC)cc2)[C@H]2c3cc(C(=O)N(C)C)n(Cc4ccc(C(F)(F)F)nc4)c3C[C@H]2CN1C(=O)c1ccccc1`, the composite z-score in [1] was 0.24; in [6], 0.365; in experiment [7], 0.397; with Torsin-1A (Homo sapiens) [8], -0.0912; with Torsin-1A (Homo sapiens) [9], 0.0628; in [10] it was -0.709. This compound also had a composite z-score in experiment [12] of 0.301. In addition, the z-score was 0.398 (inactive) in experiment [2]; -0.123 (inactive) in experiment [3]; 0.59 (inactive) in experiment [4]; 1.54 (inactive) in experiment [5]; -0.346 (inactive) in experiment [11]; 0.622 (inactive) in experiment [13]. Further, the z-score was 0.315 (inactive) in experiment [14]; -0.106 (inactive) in experiment [15]; 0.471 (inactive) in experiment [16]; -0.154 in [17]; 0.152 (inactive) in experiment [18]; -1.26 (inactive) in experiment [19]. In experiment [20], this compound had a z-score of -1.13.

As for `C=C(/C(=C/C[C@H](OC(C)=O)c1ccc(OCCO)cc1)c1cc(C(=O)OC)ccc1OC)C(C)C`, the composite z-score in experiment [1] was determined as 0.269; in experiment [6], 1.17; in experiment [7], 0.0589; in the experiment with Torsin-1A (Homo sapiens) [8] it was 0.287; with Torsin-1A (Homo sapiens) [9] it was 1.98; in experiment [10], 1.41. In experiment [12], this compound gave a composite z-score of 0.0844. Besides, the z-score was -2.4 (inactive) in [2]; -0.357 (inactive) in [3]; 20.7 (active) in experiment [4]; -0.509 (inactive) in [5]; 0.759 (inactive) in experiment [11]; 19.2 (active) in [13]. The z-score in experiment [14] is 4.38 (inactive); in experiment [15], 3.26 (inactive); in experiment [16], 1.36 (inactive); in [17], 0.31; in experiment [18], 0.864 (inactive); in experiment [19], 0.217 (inactive). This compound yielded a z-score in experiment [20] of -1.42.

With `COCC(=C=CC[C@H](O)c1cccc(OCCO)c1)C[C@H](O)c1cc(Cl)cc(Cl)c1O`, the composite z-score in experiment [1] is 0.556; in [6], -0.128; in [7], 0.0104; with Torsin-1A (Homo sapiens) [8] it was 1.06; in the experiment with Torsin-1A (Homo sapiens) [9] it was 0.878; in experiment [10], 1.77. For the same compound, the composite z-score in experiment [12] stood at 0.0012. Also, the z-score is -0.465 (inactive) in [2]; -0.494 (inactive) in experiment [3]; 10 (active) in [4]; 0.32 (inactive) in [5]; 0.652 (inactive) in [11]; 22.1 (active) in experiment [13]. The z-score in experiment [14] was 5.78 (inactive); in experiment [15] it was 0.658 (inactive); in experiment [16], 1.21 (inactive); in [17], 0.232; in experiment [18], -0.707 (inactive); in experiment [19], -0.429 (inactive). This compound also registered a z-score in experiment [20] of -1.25.

For `CC(=O)n1cc(C(O)C2C=CC3C(=O)NC(=O)C3N2Nc2ccccn2)c2ccccc21` (stereo not given), the composite z-score in [1] was 0.109; in experiment [6], 0.153; in [7], 0.23; with Torsin-1A (Homo sapiens) [8], 0.865; with Torsin-1A (Homo sapiens) [9], 0.153; in [10] it was 0.41. For the same compound, the composite z-score in experiment [12] is -0.101. The z-score was 0.713 (inactive) in [2]; -0.781 (inactive) in [3]; -0.14 (inactive) in experiment [4]; 0.593 (inactive) in experiment [5]; -0.734 (inactive) in [11]; 0.625 (inactive) in experiment [13]. The z-score in [14] is 0.827 (inactive); in experiment [15] it was -0.313 (inactive); in experiment [16], 0.679 (inactive); in [17], -0.612; in [18] it was -1.68 (inactive); in experiment [19] it was -2.41 (inactive). Moreover, in [20], the z-score was -1.58.
